Among all 56,000 sequences or so, about 5,400 (9.6%) were called active. This is one part of a sample in which actives are shown more often than they occur. Rule as the data show it: active = GI50 up to about 1.1 µM and inactive = higher. Potency and affinity values are given separately.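 Protocol summary: plate cells (96-well), add compound at 5 concentrations, incubate 48 h, interpolate endpoints linearly. Abbreviation: GI50, concentration required for 50% inhibition of growth.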
What follows are substances tested on K562 (assay: NCI tumour cell line growth inhibition, 48 h).

Substance	GI50 [µM]
[Bis(aminomethyl)pentamethylenesilane]dichloropaltinum(II), CHEMBL2146202	3.47
[Bis(aminomethyl)tetramethylenesilane]dichloropaltinum(II), CHEMBL2146205	10.2
[Bis(aminomethyl)tetramethylenesilane]tetrachloropaltinum(IV), CHEMBL2146189	2.57
cis-Bis[[(trimethylsilyl)methyl]amino]tetrachloroplatinum(IV), CHEMBL2146191	2.92
[Bis(aminomethyl)dimethylsilane]tetrachloroplatinum(IV), CHEMBL2146190	3.78
[Bis(aminomethyl)pentamethylenesilane]tetrachloropaltinum(IV), CHEMBL2146204	1.79
[Bis(aminomethyl)diethylsilane]tetrachloroplatinum(IV), CHEMBL2146203	0.916
[Bis(aminomethyl)ethylmethylsilane]tetrachloroplatinum(IV), CHEMBL2146192	1.69
[Bis(aminomethyl)dimethylsilane]dichloroplatinum (II), CHEMBL2146201	16.5
CHLOROTRIPHENYLSTANNANE, CHEMBL515580	0.0256
CISPLATIN, CHEMBL11359	5.56
mu-(1,7-nanodiamine-N,N')bis-(cis-aminedichloroplatimum (II)), CHEMBL2146215	30.7
